# Assay outcomes deposited in PubChem by several laboratories.
# Rows were chosen to be rich in hits. Some 8% of all compounds tested hit in one or more screens of this group.
# PostGolgi ctrl – inhibits growth of the yeast control strain | inhibition, % at 10 µM | efflux-deficient yeast background strain, growth absorbance A615, 16 h | hit rate 5% among 98,000 | AID 738
# PostGolgi yeast – growth inhibition of a yeast mutant, post-Golgi transport screen; AID 739; post-Golgi transport phenotypic cell assay; inhibition, % at 10 µM; hit rate 0.9% among 98,000;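 note: yeast cells grown in 1536-well plates; yeast grown about 18 h at 30C before absorbance read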
# Cav3 T inh – inhibitors of human Cav3.2 T-type calcium channel | O95180 | Cav3.2-expressing cells, Fluo-4 calcium fluorescence FDSS; hits give low values | B-score at 10 µM | hit rate 4% among 100,000;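 active = single-dose well whose peak fluorescence ratio is a statistical outlier from its plate by either plate-standardised score or position-corrected B-score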
# Pyk2 oligo antag – blocks oligomerization of human Pyk2 in cells; Q14289; Q293 cells, Pyk2 FERM NanoBiT luminescence; hits give low values; z-score (the deposit names both 25 µM and 10 µM); hit rate 0.83% among 99,000;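 active = Z-score of -3 or lower, scaled per plate to the spread of control and sample wells; inactive = z-score above -3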;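 note: negative z-score means lost luminescence so less FERM oligomerization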
# Target sequence (Q14289 whole entry, looked up): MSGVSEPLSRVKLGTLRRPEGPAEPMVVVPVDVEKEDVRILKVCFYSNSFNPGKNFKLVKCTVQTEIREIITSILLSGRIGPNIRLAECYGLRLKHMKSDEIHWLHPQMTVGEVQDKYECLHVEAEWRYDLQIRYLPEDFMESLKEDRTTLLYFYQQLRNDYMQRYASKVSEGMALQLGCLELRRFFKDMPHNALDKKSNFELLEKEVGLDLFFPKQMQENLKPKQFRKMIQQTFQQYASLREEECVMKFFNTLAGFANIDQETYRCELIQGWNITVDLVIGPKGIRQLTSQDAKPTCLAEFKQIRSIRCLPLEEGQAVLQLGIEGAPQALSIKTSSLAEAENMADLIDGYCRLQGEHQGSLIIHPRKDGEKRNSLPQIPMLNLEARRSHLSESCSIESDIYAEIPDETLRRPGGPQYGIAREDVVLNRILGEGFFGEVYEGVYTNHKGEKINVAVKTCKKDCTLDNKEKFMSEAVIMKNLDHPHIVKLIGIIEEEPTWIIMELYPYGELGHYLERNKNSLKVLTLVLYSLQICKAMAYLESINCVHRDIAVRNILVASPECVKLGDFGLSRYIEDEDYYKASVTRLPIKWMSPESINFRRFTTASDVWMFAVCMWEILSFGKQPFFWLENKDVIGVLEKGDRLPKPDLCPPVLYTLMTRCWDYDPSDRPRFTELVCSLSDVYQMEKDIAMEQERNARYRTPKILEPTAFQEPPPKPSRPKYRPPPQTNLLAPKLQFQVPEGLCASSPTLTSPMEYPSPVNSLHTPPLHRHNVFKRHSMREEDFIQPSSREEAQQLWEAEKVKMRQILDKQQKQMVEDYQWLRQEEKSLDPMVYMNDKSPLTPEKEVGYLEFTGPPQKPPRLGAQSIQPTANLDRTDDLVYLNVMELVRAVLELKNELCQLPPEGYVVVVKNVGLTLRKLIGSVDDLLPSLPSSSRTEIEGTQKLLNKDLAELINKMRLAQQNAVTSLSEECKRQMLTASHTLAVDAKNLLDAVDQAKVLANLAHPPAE
# Hits are given with their value; i = inactive; nt = no result given. Cut-off read from the data, not from the text of the source, unless noted: active = inhibition above about 30%; inactive = the rest.
SMILES,PostGolgi ctrl,PostGolgi yeast,Cav3 T inh,Pyk2 oligo antag
Clc1cccc(-c2nc(NCc3cccnc3)c3ccccc3n2)c1,72,i,i,-3.7
CCCCN(CCCC)c1cc(C)nc(-c2ccccc2O)n1,i,i,i,i
CNC(=S)NNC(=O)c1cccn(Cc2ccc(Cl)c(Cl)c2)c1=O,i,i,i,i
COc1ccc(N=CC2=C(Nc3ccc(OC)cc3)c3c(C)nn(-c4ccccn4)c3CC2)cc1,nt,nt,-4.2,nt
O=C(NC1=NCCS1)C1CC2CCC1C2 (configuration not stated),i,i,i,i
Cc1nc(COC(=O)c2c(C)nn(-c3ccccc3)c2C)cs1,i,i,i,i
O=C(C1CCCCC1)N1CCC(c2nc3ccccc3[nH]2)CC1,i,i,i,i
CCOC(=O)c1csc(NC(=O)CSc2nnnn2CC)n1,i,i,i,i
CCOC(=O)c1c(C)oc2c1c(C(c1cccnc1)N1CCOCC1)c(O)c1ccccc12 (configuration not stated),37,i,i,i
O=C1CNC(=O)/C1=C\N1CCN(C(c2ccccc2)c2ccccc2)CC1,i,i,i,i
Cc1cc(C)n(-c2nc3c(c(=O)[nH]c(=O)n3C)n2Cc2ccccc2)n1,i,i,i,i
Cc1ccc(Cn2cc(SCC(=O)Nc3nccs3)c3ccccc32)cc1,i,i,-6,nt
CCC(=O)N(CCC(c1ccccc1)c1ccco1)Cc1cccs1 (configuration not stated),48.5,i,-9.38,i
CCOc1cc(-c2ccc(N)c(OCC)c2)ccc1N,i,i,-5.4,i
CO/N=C/c1ccc(Sc2ccccc2N)c([N+](=O)[O-])c1,32,i,i,i
Cc1cc(C)c(C(=O)CSC2=NC(N)=C(C#N)C3(CCCCC3)C2C(N)=O)cc1C (configuration not stated),i,i,i,i
O=C(Oc1ccc(Cl)cc1N1C(=O)CCC1=O)c1ccco1,i,i,i,i
COc1ccc(-c2nnc(SCC(=O)Nc3sc4c(c3C#N)CCCC4)n2-c2ccccc2)cc1,nt,nt,i,i
O=C(NCc1cccs1)c1cc(S(=O)(=O)N2CCCCC2)ccc1Cl,nt,nt,i,i
Cc1ccc(OCC(O)CN2CCN(c3ccccc3)CC2)cc1 (configuration not stated),i,i,i,i
COC(=O)c1ccccc1NC(=O)c1cccc(COc2ccccc2Cl)c1,i,i,i,i
O=C(CSc1nnc(CNC(=O)c2cccs2)o1)Nc1cccc(C(F)(F)F)c1,i,i,-5.5,i
O=C(CN(c1ccc(Cl)cc1)S(=O)(=O)c1ccccc1)N1CCN(c2ccccc2)CC1,i,i,-8.1,i
CCN1C(=O)C(C(=O)Nc2ccc(OC)cc2)C2CC1(C)Oc1ccccc12 (configuration not stated),i,i,i,i
O=C(Nc1ccc(Cl)cc1)N1CCC(c2nc(-c3ccccc3Cl)no2)CC1,40,i,i,i
SMILES,PostGolgi ctrl,PostGolgi yeast,Cav3 T inh,Pyk2 oligo antag
CCCn1c2c(c(O)c(C(=O)Nc3ncccc3C)c1=O)CCCC2,43.4,i,i,i
C=CCNC(=S)NNC(=O)c1cccn(Cc2ccc(Cl)c(Cl)c2)c1=O,i,i,-5.9,i
c1ccc(-c2noc(CSc3nnnn3C3CCCCC3)n2)cc1,i,i,-5.7,i
CCOCCCNC(=O)c1ccc(CS(=O)(=O)Cc2cccc(C)c2)o1,33,i,i,i
COc1ccccc1Nc1nc(N)nc(-c2cc3ccccc3o2)n1,i,i,i,i
CC(=O)Nc1cccc(C(=O)OC(C(=O)c2ccc(C)cc2)c2ccccc2)c1 (configuration not stated),33,i,i,i
CC1CCC(NC(=O)CN2C(=O)C3CCCN3c3ncc(Cl)cc32)CC1 (configuration not stated),i,i,-6.5,nt
Cc1nc2ccccn2c1C(=O)N/N=C/c1cc(C)n(-c2ccc(Cl)cc2)c1C,nt,nt,i,i
C=CCn1c(SCC(=O)c2ccccc2)nnc1-c1ccc2c(c1)OCO2,i,i,nt,i
Cc1cc(NCc2ccccc2)nc(-c2ccccc2O)n1,57,i,i,i
O=C(c1ccc(COc2ccccc2Cl)o1)N1CCN(Cc2ccc3c(c2)OCO3)CC1,i,i,-4.9,i
C=CCN(C(=O)CCC(=O)O)C1CC(=O)N(c2ccc(OC)cc2)C1=O (configuration not stated),i,i,i,i
Cc1ccc(CNC(=O)c2nnn(-c3cccc(C)c3)c2N)cc1,i,i,-5.4,i
CCOc1ccc(NC(=O)CSc2nnc(Cc3cccn3C)n2-c2ccc(OC)cc2)cc1,i,i,i,i
O=C(Nc1nnc(C(F)(F)F)s1)C1COc2ccccc2O1 (configuration not stated),i,i,-4.2,i
COc1ccc(N2CC(C(=O)NCCCN3CCOCC3)CC2=O)cc1 (configuration not stated),i,i,i,i
CCOC(=O)Cn1c(=O)n(C2CCCC2)c(=O)c2ccccc21,i,i,nt,i
CCOC(=O)c1sc(NC(=O)c2cc(-c3ccccc3)nc3ccccc23)c(C#N)c1C,i,i,-4.1,i
CC(C)COC(=O)C(C#N)c1nc2ccccc2nc1N1CCN(Cc2ccccc2)CC1 (configuration not stated),i,i,-3.96,i
COc1cccc(OCC(=O)NNC(=O)C(=O)N2CCCC2)c1,nt,nt,nt,i
O=C(OCc1ccc2c(c1)OCO2)c1ccc(S(=O)(=O)N2CCCCC2)cc1,i,i,i,i
c1ccc(-c2nc(NCc3ccco3)c3oc4ccccc4c3n2)cc1,34,i,i,i
Cc1ccccc1NS(=O)(=O)c1cc(C(=O)NCCSC2CCCCC2)ccc1C,i,i,-4.45,i
C=CCn1c(=O)c2c3c(sc2n2c(Nc4ccc(C(=O)OCC)cc4)nnc12)CCCC3,i,i,i,i
O=[N+]([O-])c1c(C(Cl)Cl)nn(-c2ccc(Cl)cc2)c1N1CCCCC1,nt,nt,nt,i
SMILES,PostGolgi ctrl,PostGolgi yeast,Cav3 T inh,Pyk2 oligo antag
CSc1nc(C)cc(C)c1S(=O)(=O)c1ccccc1C,i,i,-6.5,i
COc1cccc(OCc2nc3ccccc3c(=O)n2N)c1,31,i,i,i
Nc1c(C(O)(C(F)(F)F)C(F)(F)F)cc(C(O)(C(F)(F)F)C(F)(F)F)c2ccccc12,nt,nt,i,i
COCC(=O)Nc1cc(OC)ccc1OC,i,i,i,i
Cc1ccc(NC(=O)NNC(=O)Cn2nc(-c3ccccc3)c(-c3ccccc3)c(C#N)c2=O)cc1,i,i,-7,i
COc1cccc(CNC(=O)C(c2ccc(Cl)cc2)C(C)C)c1 (configuration not stated),nt,nt,nt,i
O=S(=O)(c1ccc2ccccc2c1)N(CC(O)COCc1ccco1)c1ccccc1 (configuration not stated),31,i,-5.1,i
O=C(CN1CCCN(S(=O)(=O)c2ccc(F)cc2)CC1)Nc1ccccc1Br,41,i,i,i
COc1ccc(-n2c(SCC(=O)Nc3ccccc3)nc3c(c2=O)SCC3)cc1,40,i,i,nt
